The values that follow come from ChEMBL document CHEMBL1157539, “Thousands of chemical starting points for antimalarial lead identification” (Nature, 2010).

Several values for one entry are separate records, joined by “and”; a condition that tells them apart may be missing. Equal entries are not always repeated.

The assay has as its system HepG2. Briefly: GSK_TCMDC: Percent inhibition of human HepG2 cell line. Test compounds present at 10uM. Format: functional.
`COc1coc(C(=O)NC2CCN(CC3(c4ccc(Cl)cc4)CCC3)CC2)c1OC` showed an Inhibition of 2%.

`O=C(/C=C/c1ccc(Cl)c(Cl)c1)N1CCC(CN2CCC(c3c(-c4ccccc4)[nH]c4ccccc34)CC2)CC1` yielded an Inhibition of 43%.

Take `COc1ccc(C=CC(=O)NC2CCC(CN3CCC(c4c[nH]c5ccccc45)CC3)CC2)cc1OC` (stereo not drawn): the Inhibition was 14% and 15%.

On to `O=C(/C=C/c1ccc(Cl)cc1)NC1CCC(CN2CCC(c3c[nH]c4ccccc34)CC2)CC1` (stereo not drawn), for which the Inhibition is 40% and 39%.

On to `CC[C@H]1CN2CC[C@@H]1C[C@H]2[C@H](O)c1cc(N2CCC(N3CCCCC3)CC2)nc2ccc(OC)cc12`, for which the Inhibition is reported as 0%.

The compound `O=c1c2ccccc2nc(/C=C/c2ccc([N+](=O)[O-])cc2)n1-c1ccccn1` registered an Inhibition of 5%.

`CC(Cc1ccc(Oc2ccc(Cl)cc2)cc1)NCC(O)c1cccc(Cl)c1` (stereo not drawn) displayed an Inhibition of 3%.

The compound `CCOC(=O)c1c(C)n(C2CCCCCC2)c2cc(Br)c(O)cc12` yielded an Inhibition of 0%.

Compound `CC(C)CNCc1cccc(-c2cccc(CN(C(=O)Nc3ccccc3)C3CCN(Cc4ccccc4)CC3)c2)c1.O=C(O)C(F)(F)F` returned an Inhibition of 31%.

As to `COC(=O)c1ccc(CC(C)NCC(O)c2cccc(Cl)c2Cl)cc1.Cl` (stereo not drawn), the Inhibition is recorded as 0%.

The compound `CCCCCC(C)C(C)c1cc(O)c2c3c(c(=O)oc2c1)CN(Cc1ccccc1)CC3.Cl` (stereo not drawn) showed an Inhibition of 4%.

In the case of `Cc1c(C)c2c(c(C)c1O)CC[C@@](C)(C(=O)NC1CCC(CN3CCC(c4c[nH]c5ccccc45)CC3)CC1)O2` (stereo partly drawn), the Inhibition stood at 29%.

`CCCC(=O)c1c(O)c2ccccc2oc1=O`: the Inhibition is recorded as 11%.

The compound `O=C(/C=C/c1ccc2ccccc2c1)NC1CCC(CN2CCC(c3c[nH]c4ccccc34)CC2)CC1` (stereo not drawn) came in with an Inhibition of 28%.

`CCCCCCCc1cc(O)c2c(c1)OC(C)(C)c1ccncc1-2.Cl`: the Inhibition is recorded as 0%.

Take `Cc1csc(NC2=NCCN2)n1.Cl`: the Inhibition was determined as 10%.

Compound `CC(Cc1ccc(S(=O)(=O)N(C(C)C)C(C)C)cc1)NCC(O)c1cccc(C(F)(F)F)c1.Cl` (stereo not drawn) came in with an Inhibition of 21%.

For `CCCCCCC(C)(C)c1cc(O)c2c3c(c(=O)oc2c1)CCN(Cc1ccccc1)C3.Cl`, the Inhibition amounted to 3%.

In turn, `Cc1ccc(-n2nc(C)c3c2NC(=O)CSC3c2ccsc2)cc1` (stereo not drawn) displayed an Inhibition of 0%.

Turning to `CN(C)CCc1c[nH]c2ccc(C(=O)Nc3ccc(-c4ccncc4)cc3)cc12.O=C(O)CCC(=O)O`, the Inhibition was 23%.

`COC(C(=O)OCCC1CCCN1C)(c1ccccc1)C1CCCCC1` (stereo not drawn) had an Inhibition of 3%.

As for `CC(NC(C)(C)C)C(O)c1ccc(Cl)c(C(F)(F)F)c1.Cl` (stereo not drawn), the Inhibition came out at 0%.

For `O=C(Nc1ccc(Oc2ccccc2)cc1)NC1CCC(CN2CCC(c3c[nH]c4ccccc34)CC2)CC1` (stereo not drawn), the Inhibition turned out to be 55%.

With `O=C(/C=C/c1cccc(F)c1)NC1CCC(CN2CCC(c3c[nH]c4ccccc34)CC2)CC1` (stereo not drawn), the Inhibition was 39% and 35%.

The compound `CC(C)CNCc1cccc(-c2ccc(CN(C(=O)NC3CCCCC3)C3CCN(Cc4ccccc4)CC3)cc2)c1.O=C(O)C(F)(F)F` returned an Inhibition of 27%.

`CNC(=O)c1ccc2[nH]cc(C3CCN(CC4CCC(NC(=O)/C=C/c5ccccc5Cl)CC4)CC3)c2c1` (stereo not drawn): the Inhibition turned out to be 12%.

Compound `CCCc1c(C(=O)NC2CCC(CN3CCC(c4c[nH]c5ccccc45)CC3)CC2)cnn1-c1ccccc1` (stereo not drawn) showed an Inhibition of 33%.

As for `COC(=O)c1sccc1NC(=S)NC1CCC(CN2CCC(c3c[nH]c4ccccc34)CC2)CC1` (stereo not drawn), the Inhibition is 34% and 25%.

In turn, `CNCCN(C)C(=O)Oc1c(Cl)c(C)nc(C)c1-c1ccc(Oc2ccc(OC(F)(F)F)cc2)cc1.Cl` displayed an Inhibition of 0%.

Compound `O=C(NC1CCC(CN2CCC(c3c[nH]c4ccccc34)CC2)CC1)c1cc(-c2ccccc2)c(C(F)(F)F)s1` (stereo not drawn) yielded an Inhibition of 55%.

`CC(Cc1ccc(NC(=O)[C@@H](C)NCCc2cccc(Cl)c2)cc1)NCCc1cccc(Cl)c1.Cl` (stereo partly drawn) showed an Inhibition of 99%.

Compound `Cc1cc(O)cc2c(C3CCN(CC4CCN(C(=O)/C=C/c5ccc(Cl)c(Cl)c5)CC4)CC3)c[nH]c12` displayed an Inhibition of 33%.

On to `Clc1ccc2nccc(N3CCC(CN4CCC(c5c[nH]c6ccccc56)CC4)CC3)c2c1.O=C(O)C(F)(F)F`, for which the Inhibition was found to be 46%.

With `C/C=C1/CN2CC[C@H]1C[C@H]2[C@H](O)c1ccnc2ccc(OC)cc12`, the Inhibition turned out to be 0%.

Take `CCCCCC(C)C(C)c1cc(O)c2c(c1)OC1(C(C)C)CC(O)C(C)C2C1` (stereo not drawn): the Inhibition was determined as 1%.

`CC(C)CNCc1ccc(-c2cccc(CN(C(=O)Nc3ccccc3)C3CCN(Cc4ccccc4)CC3)c2)cc1.O=C(O)C(F)(F)F` displayed an Inhibition of 48%.

In turn, `O=C(/C=C/c1ccc(Cl)c(Cl)c1)NC1CCC(N2CCC(c3c[nH]c4ccccc34)CC2)CC1` (stereo not drawn) came in with an Inhibition of 41%.

The compound `O=C(/C=C/c1ccc(Cl)c(Cl)c1)Nc1cccc(CN2CCC(c3c[nH]c4ccc(O)cc34)CC2)c1` returned an Inhibition of 11%.
